The record followed here is the supplement of paper PMC9433436.

± gives the standard deviation of the averaged measurements. The full ranking holds about 4,100 sequences; the median of “relative kcat/Km (krel) vs genomic leader AAAGAU” is about 1.7, and the highest 2% start at about 6.5. The list comes from a sample in which the highest values are over-represented; it also holds similar and randomly drawn sequences.

The assay has as its target T1, E. coli RNase P holoenzyme (M1 P RNA + rnpA protein) (UniProt P0A7Y8).
T1 sequence: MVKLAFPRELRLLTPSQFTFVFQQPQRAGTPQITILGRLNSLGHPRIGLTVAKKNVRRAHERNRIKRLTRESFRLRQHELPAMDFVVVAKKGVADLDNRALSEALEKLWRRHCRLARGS
Description: relative kcat/Km (krel) vs genomic leader AAAGAU (relative (reference leader = 1)); higher = faster RNase P cleavage. As to the method: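 HTS-Kin: a pool of ptRNA-Met (21C construct) with all 4096 combinations of 5' leader nucleotides N(-6) to N(-1) was processed in vitro by E. coli RNase P (P RNA + rnpA/C5 protein) under multiple-turnover conditions at 37 C, pH 8, 17.5 mM MgCl2. Residual substrate was Illumina-sequenced at several fractions reacted, and relative kcat/Km (krel) was computed by internal competition kinetics, calibrated to the genomic leader (AAAGAU = 1). The listed hexamer is the varied N(-6)..N(-1) leader (DNA letters), and it sits between a fixed 5' stem-loop flank (GCAUGCACGAAAGUGCGUGCUAUGAA) and the mature tRNA-Met starting GGCUACGUAGCUCAGUUGG. Two technical replicates are averaged.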

The mark [1] stands for this setting: fraction of substrate reacted: ~9-10% (9.79% repeat 1, 9.1% repeat 2).
Setting [2] is: fraction of substrate reacted: ~13-16% (15.68% repeat 1, 13.17% repeat 2).
The mark [3] stands for this setting: fraction of substrate reacted: ~26-29% (28.66% repeat 1, 26.4% repeat 2).

In the case of GCCCAG, the “relative kcat/Km” value is, setting by setting: under setting [1], 0.499 ± 0.44; under setting [2], 0.933 ± 0.79; under setting [3], 3 ± 0.76.
With CACTCT, the “relative kcat/Km” value is, setting by setting: under setting [1], 3.97 ± 1.4; under setting [2], 4.52 ± 0.75; under setting [3], 6.37 ± 2.3.
As for CCTTTC, the “relative kcat/Km” value reads like this: under setting [1], 2.13 ± 0.9; under setting [2], 2.39 ± 0.27; under setting [3], 3.08 ± 0.83.
In the same order, the values of CCGTAC are 3.58 ± 1, 4.22 ± 0.54 and 5.69 ± 2.3.
In the same order, the values of AATTAT are 3.11 ± 0.81, 4.75 ± 0.82 and 5.76 ± 2.3.
As for AGAACC, the “relative kcat/Km” value is, setting by setting: under setting [1], 1.66 ± 1.1; under setting [2], 1.82 ± 0.43; under setting [3], 1.82 ± 0.17.
Regarding GAGCAG, the “relative kcat/Km” value runs as follows: under setting [2], 0.164 ± 0.047; under setting [3], 1.27 ± 0.062.
TATTGT: the “relative kcat/Km” value under setting [1] was 0.735 ± 0.4.
With TTCTGG, the “relative kcat/Km” value under setting [1] amounted to 0.949 ± 0.38, the “relative kcat/Km” value under setting [2] was 0.819 ± 0.094 and the “relative kcat/Km” value under setting [3] amounted to 1.66 ± 0.46.
In the same order, the values of TTTGAT are 0.799 ± 0.12, 1.01 ± 0.025 and 1.39 ± 0.26.
On to CCTAGA, for which the “relative kcat/Km” value is, setting by setting: under setting [1], 3.14 ± 2.6; under setting [2], 2.71 ± 0.26; under setting [3], 3.57 ± 0.52.
Regarding CTCTTT, the “relative kcat/Km” value runs as follows: under setting [1], 3.59 ± 0.8; under setting [2], 4.98 ± 1.2; under setting [3], 7.01 ± 3.
For AGAGAG, under setting [3], the “relative kcat/Km” value came to 1.16 ± 0.33.
Consider TGCCAC, for which the “relative kcat/Km” value runs as follows: under setting [1], 2.55 ± 1.6; under setting [2], 3.121 ± 0.026; under setting [3], 4.36 ± 1.6.
In the same order, the values of ACATTT are 2.32 ± 1.2, 2.97 ± 0.19 and 4.45 ± 1.8.
On the same counts, the results for TACATT are 3.85 ± 1.4, 5.11 ± 0.79 and 7.56 ± 3.7.
On the same counts, the results for ATCTGC are 3.18 ± 0.4, 3.94 ± 1.9 and 6.13 ± 3.
On to ACCAAG, for which the “relative kcat/Km” value was 0.763 ± 0.21 under setting [2] and 2.7 ± 0.17 under setting [3].
As to TACAAG, the “relative kcat/Km” value under setting [1] was 1.6 ± 0.23, the “relative kcat/Km” value under setting [2] was 2.38 ± 0.42 and the “relative kcat/Km” value under setting [3] turned out to be 4.49 ± 1.9.
On the same counts, the results for GGCCGC are 1.55 ± 0.064, 1.97 ± 0.17 and 3.73 ± 0.94.
Consider GAAGGC, for which the “relative kcat/Km” value under setting [1] was 1.24 ± 0.64.
TACGAG: the “relative kcat/Km” value under setting [2] came to 1.58 ± 0.12 and the “relative kcat/Km” value under setting [3] worked out at 3.95 ± 1.1.
With TGTTCT, the “relative kcat/Km” value under setting [1] was determined as 1.986 ± 0.0021, the “relative kcat/Km” value under setting [2] was 2.58 ± 0.73 and the “relative kcat/Km” value under setting [3] is 4.41 ± 1.8.
In the same order, the values of AAACGA are 2.12 ± 0.92, 1.89 ± 0.67 and 2.21 ± 0.41.
On the same counts, the results for TCCATC are 3.7 ± 1.8, 3.95 ± 0.47 and 6.33 ± 2.3.
On the same counts, the results for ATCATA are 3.61 ± 1.8, 4.31 ± 0.3 and 5.9 ± 2.2.
Consider TACTAC, for which the “relative kcat/Km” value reads like this: under setting [1], 5.21 ± 2; under setting [2], 6.73 ± 1.9; under setting [3], 9.59 ± 4.
On the same counts, the results for GGCAAA are 2.21 ± 1, 3.13 ± 0.17 and 3.46 ± 0.93.
Take CCCTTG: the “relative kcat/Km” value under setting [3] was 1.42 ± 0.67.
For the sequence ACATAT, the “relative kcat/Km” value amounted to 2.86 ± 0.79 under setting [1], 4.26 ± 0.58 under setting [2] and 6.5 ± 3.1 under setting [3].
Regarding CTATCT, the “relative kcat/Km” value runs as follows: under setting [1], 3.05 ± 0.67; under setting [2], 3.54 ± 0.89; under setting [3], 4.18 ± 1.4.
On the same counts, the results for GTTTAA are 3.62 ± 0.62, 4.49 ± 0.5 and 6.31 ± 3.
As to TGCTCT, the “relative kcat/Km” value by setting is: under setting [1], 0.944 ± 0.33; under setting [2], 1.02 ± 0.37; under setting [3], 1.5 ± 0.59.
As for TTCCTC, the “relative kcat/Km” value under setting [1] stood at 4.47 ± 1.9, the “relative kcat/Km” value under setting [2] stood at 5.25 ± 0.81 and the “relative kcat/Km” value under setting [3] was found to be 6.88 ± 2.5.
On the same counts, the results for AGTCAG are 2.12 ± 2, 1.91 ± 0.42 and 3.69 ± 0.62.
On to GTGTAA, for which the “relative kcat/Km” value worked out at 1.31 ± 0.75 under setting [1], 2.41 ± 1.1 under setting [2] and 2.94 ± 1.5 under setting [3].
Regarding ACCAAT, the “relative kcat/Km” value under setting [1] was found to be 2.48 ± 0.88, the “relative kcat/Km” value under setting [2] stood at 2.51 ± 0.89 and the “relative kcat/Km” value under setting [3] was determined as 3.51 ± 0.8.
As for AACTTC, the “relative kcat/Km” value came out at 3.37 ± 1.2 under setting [1], 3.49 ± 0.17 under setting [2] and 4.33 ± 1.5 under setting [3].
On the same counts, the results for TATACA are 1.36 ± 0.29, 2.13 ± 0.035 and 3.02 ± 1.8.
On the same counts, the results for ACGCAT are 1.58 ± 0.85, 2.23 ± 0.052 and 3.39 ± 1.3.
In the case of ATCTAA, the “relative kcat/Km” value by setting is: under setting [1], 4.39 ± 1.5; under setting [2], 5.55 ± 1.1; under setting [3], 8.58 ± 3.4.
In the same order, the values of TTCTCA are 4.88 ± 2.1, 5.74 ± 0.87 and 8.21 ± 3.6.
In the same order, the values of TCCTAC are 4.6 ± 1.6, 5.74 ± 0.95 and 9.69 ± 4.1.
On the same counts, the results for GTCTGC are 3.58 ± 1.3, 4.94 ± 1.2 and 7.11 ± 3.3.
Consider CTTTAG, for which the “relative kcat/Km” value reads like this: under setting [1], 2.44 ± 1.3; under setting [2], 2.14 ± 0.24; under setting [3], 3.51 ± 0.57.
In the same order, the values of TGCAAA are 0.962 ± 0.78, 1.86 ± 0.54 and 2.7 ± 1.3.
On the same counts, the results for TATAAT are 3.05 ± 0.91, 3.72 ± 0.38 and 5.41 ± 2.8.
For GAAGGT, the “relative kcat/Km” value under setting [3] worked out at 1.31 ± 0.065.
AACTCT: the “relative kcat/Km” value is, setting by setting: under setting [1], 2.76 ± 1.1; under setting [2], 3.3 ± 0.76; under setting [3], 4.39 ± 1.2.
